From PubChem BioAssay (Tox21)
Unmarked numbers belong to inactive results. A call without a number means that no potency is given here. Calls of active or inactive are those of the source. Unless noted, calls follow the shape of the dose curve; as a rule, active = well fitted curve in the direction sought with a large enough effect in the repeat runs; inconclusive = weak or mixed curves; inactive = no such curve, though single readings can be large; an effect the other way counts as inactive or inconclusive. Positions of bridges follow the written chain, without caps; N, C: chain ends. Residues, ends and D or L forms follow the SMILES beside them.

Assays:
[1] = qHTS assay to identify small molecule antagonists of the thyroid receptor (TR) signaling pathway - cell viability counter screen (AID 743064); details: GH3.TRE-Luc viability, CellTiter-Fluor, 24 h; series mostly up to 70.3 µM; also: nearly all actives have a fitted effect of over 50% in size; also: potency is read from the fitted curve at half-maximal effect
In short: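 Same-well viability check: GH3.TRE-Luc cells stimulated with 1 nM T3 alongside test compound for 23.5 h, followed by CellTiter-Fluor fluorescence.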

[2] = qHTS assay to identify small molecule antagonists of the thyroid receptor (TR) signaling pathway (AID 743065); details: GH3.TRE-Luc, T3-stimulated luciferase inhibition, 23.5 h; series mostly up to 70.3 µM; also: nearly all actives have a fitted effect of over 55% in size; also: potency is read from the fitted curve at half-maximal effect
In short: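 Antagonism measured as loss of luciferase signal in GH3 cells stably carrying a TRE-luciferase reporter, co-treated with compound and T3 (1 nM final) for 23.5 h at 37 C. Viability was read in the same well by CellTiter-Fluor.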

[3] = tested on: thyroid hormone receptor (rat, GH3 cells); assay: qHTS assay to identify small molecule agonists of the thyroid receptor (TR) signaling pathway (AID 743066; calls by dose curve); details: GH3.TRE-Luc cells, TR agonist luciferase, 24 h; series mostly up to 83.9 µM
[4] = qHTS assay to identify small molecule antagonists of the estrogen receptor alpha (ER-alpha) signaling pathway - cell viability counter screen (AID 743074; calls by dose curve; also: nearly all actives have a fitted effect of over 45% in size; also: potency is read from the fitted curve at half-maximal effect); details: ERalpha-bla HEK293 viability, CellTiter-Glo luminescence, 18 h; series mostly up to 69.4 µM
Aromatase (Homo sapiens) = Aromatase (Homo sapiens) (UniProt P11511); assay: qHTS assay to identify aromatase inhibitors (AID 743083); details: MCF-7 aro ERE, testosterone-driven ERE luciferase, 24 h; series mostly up to 70.3 µM; also: nearly all actives have a fitted effect of over 55% in size; also: potency is read from the fitted curve at half-maximal effect
Chain of Aromatase (Homo sapiens) (P11511 whole entry, looked up): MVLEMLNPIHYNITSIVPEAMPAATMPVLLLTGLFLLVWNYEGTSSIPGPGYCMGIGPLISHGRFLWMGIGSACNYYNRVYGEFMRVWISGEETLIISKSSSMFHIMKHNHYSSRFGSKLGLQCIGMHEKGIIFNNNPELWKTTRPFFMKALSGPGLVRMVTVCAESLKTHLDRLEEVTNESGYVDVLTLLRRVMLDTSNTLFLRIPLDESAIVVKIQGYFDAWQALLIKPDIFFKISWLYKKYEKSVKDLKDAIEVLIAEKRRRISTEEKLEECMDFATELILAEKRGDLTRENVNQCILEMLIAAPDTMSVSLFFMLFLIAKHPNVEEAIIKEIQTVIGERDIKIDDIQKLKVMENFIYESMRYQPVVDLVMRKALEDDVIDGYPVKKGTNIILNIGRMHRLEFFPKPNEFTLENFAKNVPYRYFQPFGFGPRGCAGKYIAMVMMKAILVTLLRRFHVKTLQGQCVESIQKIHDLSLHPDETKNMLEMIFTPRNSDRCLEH

[5] = qHTS assay to identify aromatase inhibitors - cell viability counter screen (AID 743084); details: MCF-7 aro ERE viability, CellTiter-Fluor, 24 h; series mostly up to 70.3 µM;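 also: cells stimulated with testosterone during compound exposure; nearly all actives have a fitted effect of over 55% in size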; also: potency is read from the fitted curve at half-maximal effect
[6] = biological target: Aryl hydrocarbon receptor (Homo sapiens) (UniProt P35869); assay: qHTS assay to identify small molecule that activate the aryl hydrocarbon receptor (AhR) signaling pathway (AID 743085); details: HepG2 AhR-luc (HG2L7.5c1), luciferase, 24 h; series mostly up to 70.3 µM; also: nearly all actives have a fitted effect of over 15% in size; also: potency is read from the fitted curve at half-maximal effect;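 as to activation: HG2L7.5c1 human HepG2 liver cells with stably integrated DRE-driven firefly reporter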
Chain of Aryl hydrocarbon receptor (Homo sapiens) (P35869 whole entry, looked up): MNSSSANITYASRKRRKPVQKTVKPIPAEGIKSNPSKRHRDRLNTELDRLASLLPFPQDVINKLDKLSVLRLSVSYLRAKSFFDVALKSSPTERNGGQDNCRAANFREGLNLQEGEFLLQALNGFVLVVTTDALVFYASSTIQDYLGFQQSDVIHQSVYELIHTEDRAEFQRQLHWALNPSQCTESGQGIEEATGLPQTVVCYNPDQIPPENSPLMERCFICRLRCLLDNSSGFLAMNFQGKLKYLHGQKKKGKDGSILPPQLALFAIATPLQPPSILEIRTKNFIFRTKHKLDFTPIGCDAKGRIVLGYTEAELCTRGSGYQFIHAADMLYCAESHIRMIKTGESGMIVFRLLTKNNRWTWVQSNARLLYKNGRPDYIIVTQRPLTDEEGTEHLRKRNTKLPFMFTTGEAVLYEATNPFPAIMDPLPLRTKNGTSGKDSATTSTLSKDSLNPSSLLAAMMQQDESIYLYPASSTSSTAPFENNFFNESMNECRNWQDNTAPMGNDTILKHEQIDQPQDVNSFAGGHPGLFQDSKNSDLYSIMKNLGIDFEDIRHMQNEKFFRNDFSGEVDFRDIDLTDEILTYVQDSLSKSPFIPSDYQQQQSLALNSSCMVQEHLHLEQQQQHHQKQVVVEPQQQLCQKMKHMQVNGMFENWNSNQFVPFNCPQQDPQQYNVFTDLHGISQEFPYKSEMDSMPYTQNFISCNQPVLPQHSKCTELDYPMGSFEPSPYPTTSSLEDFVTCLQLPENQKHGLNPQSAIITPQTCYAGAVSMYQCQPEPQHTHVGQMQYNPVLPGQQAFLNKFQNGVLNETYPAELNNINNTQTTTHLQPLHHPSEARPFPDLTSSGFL
In short: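 Reporter assay in engineered HepG2 line HG2L7.5c1, whose plasmid carries twenty dioxin responsive elements upstream of firefly luciferase. Treatment lasted 24 h at 37C; ONE-Glo luminescence gauged induction.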

[7] = biological target: Peroxisome proliferator-activated receptor gamma (Homo sapiens) (UniProt P37231); assay: qHTS assay to identify small molecule agonists of the peroxisome proliferator-activated receptor gamma (PPARg) signaling pathway (AID 743094; active = well fitted activation curve with a large enough effect in the signal ratio in the repeat runs, not every such curve was filed as active; inconclusive = weak or mixed curves, or effect the other way; inactive = no such curve, though single readings can be large or run the other way; the % refers to the signal ratio); details: HEK293H PPARg-UAS-bla, beta-lactamase FRET ratio, 17 h; series mostly up to 57 µM
Chain of Peroxisome proliferator-activated receptor gamma (Homo sapiens) (P37231 whole entry, looked up): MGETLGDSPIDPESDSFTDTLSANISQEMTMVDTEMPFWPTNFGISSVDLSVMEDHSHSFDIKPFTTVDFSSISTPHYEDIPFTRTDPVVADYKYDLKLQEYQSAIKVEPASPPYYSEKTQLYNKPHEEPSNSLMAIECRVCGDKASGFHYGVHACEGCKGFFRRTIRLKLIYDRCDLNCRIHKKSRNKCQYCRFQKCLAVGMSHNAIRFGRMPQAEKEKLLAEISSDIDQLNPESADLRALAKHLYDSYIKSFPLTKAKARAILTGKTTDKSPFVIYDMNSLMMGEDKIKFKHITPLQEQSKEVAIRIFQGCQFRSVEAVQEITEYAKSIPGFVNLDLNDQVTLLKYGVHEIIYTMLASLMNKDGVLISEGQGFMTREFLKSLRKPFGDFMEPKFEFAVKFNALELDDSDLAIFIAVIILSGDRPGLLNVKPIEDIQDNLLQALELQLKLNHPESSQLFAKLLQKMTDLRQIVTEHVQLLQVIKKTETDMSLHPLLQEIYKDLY
In short: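 Cells from the PPARg UAS-bla HEK293H line are plated and incubated 5 h at 37C. Compounds in DMSO are pinned in and left 17 h at 37C. LiveBLAzer B/G substrate is then added for 1 h at room temperature before fluorescence is measured.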

[8] = qHTS assay to identify small molecule phospholipidosis (PLD) inducers (AID 1259344; active = well fitted curve in the direction sought with a large enough effect; inconclusive = small, poorly fitted or top-dose-only effect, or another doubt; inactive = no such curve, though single readings can be large; an effect the other way counts as inactive or inconclusive); details: HepG2 phospholipidosis, LipidTOX Red imaging, 24 h; series mostly up to 38.3 µM
In short: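 Accumulated phospholipid, stained red by LipidTOX during 24 h compound treatment of HepG2 cells at 37 C, is quantified from images as pit number and intensity, normalised per cell using Hoechst-stained nuclei.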

[9] = qHTS assay to identify small molecule antagonists of the estrogen receptor alpha (ER-alpha) signaling pathway using the BG1 cell line - cell viability counter screen (AID 743081); details: BG1Luc4E2 viability, CellTiter-Fluor, 22 h; series mostly up to 70.3 µM;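 also: compound given together with 17beta-estradiol as the ER stimulus; nearly all actives have a fitted effect of over 45% in size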; also: potency is read from the fitted curve at half-maximal effect
[10] = biological target: Estrogen receptor (Homo sapiens) (UniProt P03372); assay: qHTS assay to identify small molecule agonists of the estrogen receptor alpha (ER-alpha) signaling pathway (AID 743075; calls by dose curve; also: potency is read from the fitted curve at half-maximal effect); details: HEK293 ER-alpha-UAS-bla, beta-lactamase FRET ratio, 18 h; series mostly up to 70.1 µM
Chain of Estrogen receptor (Homo sapiens) (P03372 whole entry, looked up): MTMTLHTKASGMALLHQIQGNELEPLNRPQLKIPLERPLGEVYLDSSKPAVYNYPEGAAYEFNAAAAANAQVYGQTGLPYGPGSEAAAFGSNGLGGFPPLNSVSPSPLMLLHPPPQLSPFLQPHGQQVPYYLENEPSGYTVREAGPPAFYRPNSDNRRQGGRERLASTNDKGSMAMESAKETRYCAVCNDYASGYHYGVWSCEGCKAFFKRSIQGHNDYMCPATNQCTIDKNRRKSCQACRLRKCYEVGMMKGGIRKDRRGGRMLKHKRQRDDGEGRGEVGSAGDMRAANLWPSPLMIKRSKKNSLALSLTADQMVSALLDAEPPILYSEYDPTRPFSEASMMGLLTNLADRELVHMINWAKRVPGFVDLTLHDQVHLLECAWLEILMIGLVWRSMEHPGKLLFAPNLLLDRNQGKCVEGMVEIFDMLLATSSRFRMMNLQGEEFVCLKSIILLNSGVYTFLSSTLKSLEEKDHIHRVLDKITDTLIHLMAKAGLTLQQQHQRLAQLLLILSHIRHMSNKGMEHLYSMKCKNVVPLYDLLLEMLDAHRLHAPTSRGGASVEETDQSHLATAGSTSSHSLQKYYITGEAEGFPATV

[11] = biological target: Estrogen receptor (Homo sapiens) (UniProt P03372); assay: qHTS assay to identify small molecule agonists of the estrogen receptor alpha (ER-alpha) signaling pathway using the BG1 cell line (AID 743079); details: BG1Luc4E2 cells, ERE-luciferase agonist, 22 h; activation: at 70.3 µM (top of the series); also: nearly all actives have a fitted effect of over 20% in size; also: potency is read from the fitted curve at half-maximal effect
[12] = qHTS assay to identify small molecule that activate the aryl hydrocarbon receptor (AhR) signaling pathway - cell viability counter screen (AID 743086); details: HepG2-AhR-luc viability, CellTiter-Fluor, 24 h; series mostly up to 70.3 µM; also: nearly all actives have a fitted effect of over 45% in size; also: potency is read from the fitted curve at half-maximal effect
In short: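 Cytotoxicity counter screen: CellTiter-Fluor signal (30 min, 37 C) in 4000 HepG2 cells/well carrying the DRE-luciferase reporter, following 24 h compound exposure at 37 C.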

[13] = biological target: Estrogen receptor (Homo sapiens) (UniProt P03372); assay: qHTS assay to identify small molecule antagonists of the estrogen receptor alpha (ER-alpha) signaling pathway (AID 743069; active = well fitted curve in the direction sought with a large enough effect in the signal ratio in the repeat runs, not every such curve was filed as active; inconclusive = weak or mixed curves, or effect the other way; inactive = no such curve, though single readings can be large or run the other way; the % refers to the signal ratio; also: potency is read from the fitted curve at half-maximal effect); details: HEK293 ER-alpha-UAS-bla, beta-lactamase ratio, antagonist mode; series mostly up to 69.4 µM
In short: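 Fluorescence intensity from a beta-lactamase FRET substrate served as the read-out. Cells: HEK293 with stably integrated ER-alpha-UAS-bla reporter. Agonist 17beta-estradiol was co-added with compounds; incubation 18 hr at 37C, substrate 2 hr at room temperature.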

[14] = qHTS assay to identify small molecule antagonists of the estrogen receptor alpha (ER-alpha) signaling pathway using the BG1 cell line (AID 743080; calls by dose curve;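 also: BG1 cells stimulated with 17beta-estradiol alongside compound; nearly all actives have a fitted effect of over 25% in size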; also: potency is read from the fitted curve at half-maximal effect); details: BG1Luc4E2 ERE-luciferase antagonist mode, luminescence; series mostly up to 70.3 µM
In short: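 Readout is ONE-Glo luminescence, taken 30 min at room temperature after reagent addition, preceded by a CellTiter-Fluor viability read; BG1-Luc-4E2 cells had received compound and 17beta-estradiol for 21.5 h at 37 C.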

Structure (SMILES)	Potency [1]	Potency [2]	Potency [3]	Potency [4]	Potency (Aromatase (Homo sapiens))	Potency [5]	Potency [6]	Potency [7]	Potency [8]	Potency [9]	PLD induction [8]	Potency [10]	Potency [11]	Potency [12]	Potency [13]	Potency [14]
CCCCCCCCCCCCCCCC(=O)OCCC1CCN(CCCN2c3ccccc3Sc3ccc(S(=O)(=O)N(C)C)cc32)CC1	inactive	inactive	inactive	inactive	inactive	inactive	inactive	inactive	inactive	–	–	–	–	–	–	–
C[C@H]1C[C@@H]2[C@H]([C@@H](O)C[C@@]3(C)[C@H]2CC[C@]3(O)C(=O)COC(=O)CCC(=O)O)[C@@]2(C)C=CC(=O)C=C12	inactive	inactive	inactive	10.7 µM (active)	inactive	inactive	inactive	inactive	–	inactive	0.704% [at 7.66 µM]	–	–	–	–	–
O=C(Nc1ccc(Br)cc1)c1cc(Br)c(Br)s1	18.8 µM (active)	13.3 µM (active)	–	–	inactive	inactive	16.8 µM (active)	inactive	inactive	inactive	–	inactive	–	–	–	–
C[C@@H]1C[C@H]2C3C[C@H](F)C4=CC(=O)C=CC4(C)[C@@]3(F)[C@@H](O)CC2(C)[C@@]1(O)C(=O)COC(=O)C(C)(C)C (stereo partly specified)	inactive	–	inactive	inactive	inactive	inactive	–	inactive	inactive	inactive	–	inactive	inactive	inactive	–	–
CN1[C@@H]2CCC[C@H]1CC(NC(=O)c1nn(C)c3ccccc13)C2 (stereo partly specified)	inactive	–	inactive	inactive	inactive	–	inactive	inactive	inactive	inactive	–	inactive	inactive	inactive	inactive	inactive
CCC(c1ccccc1)c1noc(CCN(CC)CC)n1 (stereo unspecified)	inactive	inactive	inactive	–	inactive	inactive	–	inactive	inactive	inactive	–	–	–	inactive	–	–
O=P(O)(O)C(Sc1ccc(Cl)cc1)P(=O)(O)O	inactive	inactive	inactive	inactive	inactive	inactive	inactive	inactive	inactive	–	–	–	–	inactive	–	–
CCOC(=O)[C@H](CCc1ccccc1)N[C@@H](C)C(=O)N1CC2(C[C@H]1C(=O)O)SCCS2	inactive	inactive	inactive	–	inactive	inactive	inactive	inactive	inactive	inactive	–	–	–	inactive	–	–
CN1CCN(CCCN2c3ccccc3Sc3ccccc32)CC1	13.3 µM (active)	23.7 µM (active)	–	inactive	–	–	inactive	inactive	inactive	–	–	inactive	inactive	–	–	inactive
CCCCCCCCCCCCCCCCCC(=O)[O][Al]	inactive	–	inactive	–	inactive	inactive	inactive	–	inactive	inactive	–	inactive	inactive	inactive	inactive	inactive
COc1cc(NCCCC(C)N)c2ncccc2c1 (stereo unspecified)	15 µM (active)	–	inactive	inactive	–	–	–	inactive	inactive	18.8 µM (active)	–	inactive	–	inactive	inactive	–
C/C=C1\NC(=O)[C@H]2CSSCC/C=C/[C@H](CC(=O)N[C@H](C(C)C)C(=O)N2)OC(=O)C(C(C)C)NC1=O (stereo partly specified)	0.0119 µM (active)	0.0168 µM (active)	–	6.74 µM (active)	0.0094 µM (active)	13.3 µM (active)	–	–	inactive	–	–	15.1 µM [inconclusive] (active)	–	15 µM (active)	–	–
CCCC1([C@H](O)C/C=C/[C@H]2[C@H](O)CC(=O)[C@@H]2CCCCCCC(=O)OC)CCC1	29.8 µM (active)	26.6 µM (active)	–	inactive	–	–	inactive	–	–	inactive	0.112% [at 7.66 µM]	–	inactive	inactive	–	inactive
CCN(CC)c1ccc(C(=C2C=CC(=[N+](CC)CC)C=C2)c2ccccc2)cc1	0.335 µM (active)	0.335 µM (active)	–	4.77 µM (active)	3.35 µM (active)	7.5 µM (active)	inactive	–	inactive	–	–	–	–	5.96 µM (active)	–	5.96 µM (active)
CC(C(=O)O)c1ccc(C2CCCCC2)c2ccccc12 (stereo unspecified)	inactive	–	inactive	inactive	–	inactive	inactive	–	–	inactive	0.703% [at 7.66 µM]	inactive	inactive	inactive	inactive	inactive
Cn1cc(NC(=O)c2cc(NC(=O)c3cc(NC=O)cn3C)cn2C)cc1C(=O)NCCC(=N)N	inactive	inactive	inactive	inactive	inactive	inactive	inactive	inactive	inactive	inactive	–	–	–	inactive	–	–

Structure (SMILES)	Potency [1]	Potency [2]	Potency [3]	Potency [4]	Potency (Aromatase (Homo sapiens))	Potency [5]	Potency [6]	Potency [7]	Potency [8]	Potency [9]	PLD induction [8]	Potency [10]	Potency [11]	Potency [12]	Potency [13]	Potency [14]
CC1(C)N=C(N)N=C(N)N1c1ccc(Cl)cc1	inactive	–	inactive	12 µM (active)	inactive	inactive	–	–	–	inactive	-3.82% [at 7.66 µM]	inactive	–	inactive	inactive	inactive
Cc1ccc(/C(=C\CN2CCCC2)c2cccc(/C=C/C(=O)O)n2)cc1	inactive	inactive	inactive	inactive	–	–	–	–	inactive	inactive	–	–	–	inactive	–	–
CC1(S(=O)(=O)O)CC(=O)c2ccccc2C1=O (stereo unspecified)	13.3 µM (active)	13.3 µM (active)	–	inactive	26.6 µM (active)	–	10.6 µM (active)	–	inactive	inactive	–	–	–	–	–	33.5 µM (active)
NNc1nnc(Cc2ccncc2)c2ccccc12	inactive	4.73 µM (active)	inactive	inactive	13.3 µM (active)	inactive	–	–	–	–	-2.11% [at 7.66 µM]	–	–	inactive	–	–
O=C(O)c1cc2ccccc2c(Cc2c(O)c(C(=O)O)cc3ccccc23)c1O	inactive	inactive	inactive	inactive	inactive	inactive	–	inactive	inactive	–	–	–	–	inactive	–	–
CCOC(=O)[C@H](CCc1ccccc1)N[C@H]1CCCN2CCC[C@@H](C(=O)O)N2C1=O	inactive	inactive	inactive	inactive	inactive	inactive	inactive	inactive	inactive	inactive	–	–	–	inactive	–	–
C=C1/C(=C\C=C2/CCC[C@]3(C)[C@@H]([C@H](C)OCCC(C)(C)O)CC[C@@H]23)C[C@@H](O)C[C@@H]1O	inactive	37.6 µM (active)	inactive	inactive	inactive	inactive	–	inactive	inactive	–	–	–	–	–	–	–
CCCCCCCCCCCCCCCCCCOP(=O)([O-])OC1CC[N+](C)(C)CC1	–	inactive	inactive	–	inactive	inactive	inactive	inactive	inactive	inactive	–	inactive	inactive	inactive	inactive	inactive
CC#CCC(C)[C@H](O)/C=C/[C@@H]1[C@H]2c3cccc(CCCC(=O)O)c3O[C@H]2C[C@H]1O (stereo partly specified)	–	inactive	inactive	inactive	inactive	inactive	inactive	–	inactive	inactive	–	–	26.6 µM (active)	inactive	–	–
NCCCC[C@H](NC(=O)[C@@H]1CCCN1C(=O)[C@@H]1CSSC[C@H](NC(=O)CNC(=O)CNC(=O)CN)C(=O)N[C@@H](Cc2ccc(O)cc2)C(=O)N[C@@H](Cc2ccccc2)C(=O)N[C@@H](CCC(N)=O)C(=O)N[C@@H](CC(N)=O)C(=O)N1)C(=O)NCC(N)=O (H-GGGCYFQNCPKG-NH2; disulfide 4-9)	–	inactive	inactive	inactive	inactive	inactive	inactive	inactive	inactive	–	–	–	–	inactive	–	–
CCOC(=O)COc1ccc2c(C)c(CCN(CC)CC)c(=O)oc2c1	–	inactive	inactive	–	inactive	inactive	inactive	inactive	–	inactive	-3.34% [at 7.66 µM]	inactive	inactive	inactive	inactive	inactive
CN[C@@H]1CCc2[nH]c3ccc(C(N)=O)cc3c2C1	inactive	–	inactive	inactive	inactive	inactive	inactive	inactive	–	inactive	-1.34% [at 1.53 µM]	–	–	inactive	–	–
CCC[C@@]1(CCc2ccccc2)CC(O)=C([C@H](CC)c2cccc(NS(=O)(=O)c3ccc(C(F)(F)F)cn3)c2)C(=O)O1	inactive	–	inactive	inactive	inactive	inactive	–	–	–	inactive	-4.07% [at 7.66 µM]	–	–	inactive	–	–
Cn1nnnc1SCC1=C(C(=O)O)N2C(=O)[C@@H](NC(=O)[C@H](O)c3ccccc3)[C@H]2SC1	–	inactive	inactive	inactive	inactive	inactive	–	inactive	inactive	inactive	–	inactive	inactive	inactive	inactive	inactive
C#C[C@]1(OC(C)=O)CC[C@H]2[C@@H]3CCC4=CC(=O)CC[C@@H]4[C@H]3CC[C@@]21C	–	9.44 µM (active)	inactive	–	–	–	–	inactive	–	inactive	1.06% [at 7.66 µM]	–	–	inactive	–	–
CCCCCCCCCCCCCCCCSCC(COC)COP(=O)([O-])OCC[N+](C)(C)C (stereo unspecified)	–	18.8 µM (active)	–	inactive	–	inactive	inactive	inactive	inactive	inactive	–	inactive	inactive	inactive	21.3 µM [inhibitor] (active)	inactive
